From the supplement of paper PMC9694430
Where “and” joins values, the source holds several entries; their conditions need not be identical. Identical values can stand only once. Counter-ions that a name gives are not always drawn.

Key:
Assay in all cases: thermal shift delta Tm vs DMSO control; higher = stronger stabilization (binding)
Conditions in all cases: 12.5 µM; protein concentration 2 µM
LOC_OS01G01410-cb001 = test system: LOC_OS01G01410-cb001
Procedure, shortened: (§1)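 Heating from 25°C to 95°C at 0.05°C/s, fluorescence was recorded for 19.5 μl wells of 2 μM E. coli-expressed, purified rice kinase domain in 100 mM potassium phosphate pH 7.5, 150 mM NaCl, 10% glycerol and 5 × SYPRO Orange with compound in DMSO. Boltzmann fits gave melting temperatures for this differential scanning fluorimetry assay. The shift reported is the mean of three replicates against the DMSO-only protein.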

LOC_OS01G02750-cb003 = test system: LOC_OS01G02750-cb003
Procedure, shortened: as §1

LOC_OS01G10900-cb004 = test system: LOC_OS01G10900-cb004
Procedure, shortened: as §1

LOC_OS01G13800-cb001 = test system: LOC_OS01G13800-cb001
Procedure, shortened: as §1

LOC_OS01G14860-cb001 = test system: LOC_OS01G14860-cb001
Procedure, shortened: as §1

LOC_OS01G21960-cb002 = test system: LOC_OS01G21960-cb002
Procedure, shortened: as §1

LOC_OS01G39600-cb002 = test system: LOC_OS01G39600-cb002
Procedure, shortened: as §1

LOC_OS01G48390-cb002 = test system: LOC_OS01G48390-cb002
Procedure, shortened: as §1

LOC_OS01G51400-cb002 = test system: LOC_OS01G51400-cb002
Procedure, shortened: as §1

LOC_OS01G52050-cb004 = test system: T1, LOC_OS01G52050-cb004
T1 sequence (whole entry): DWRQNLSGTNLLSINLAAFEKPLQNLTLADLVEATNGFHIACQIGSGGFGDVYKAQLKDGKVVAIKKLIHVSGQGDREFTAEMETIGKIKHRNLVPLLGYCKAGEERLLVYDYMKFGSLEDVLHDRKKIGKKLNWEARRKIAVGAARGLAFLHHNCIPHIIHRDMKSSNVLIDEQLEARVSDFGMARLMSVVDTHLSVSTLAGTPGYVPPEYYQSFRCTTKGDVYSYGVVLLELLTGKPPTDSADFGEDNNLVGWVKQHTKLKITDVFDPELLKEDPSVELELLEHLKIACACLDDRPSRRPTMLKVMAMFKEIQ
Procedure, shortened: as §1
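Further: purified Escherichia coli-expressed rice kinase domain construct.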

Row | Structure (SMILES) | thermal shift delta Tm (LOC_OS01G01410-cb001) | thermal shift delta Tm (LOC_OS01G02750-cb003) | thermal shift delta Tm (LOC_OS01G10900-cb004) | thermal shift delta Tm (LOC_OS01G13800-cb001) | thermal shift delta Tm (LOC_OS01G14860-cb001) | thermal shift delta Tm (LOC_OS01G21960-cb002) | thermal shift delta Tm (LOC_OS01G39600-cb002) | thermal shift delta Tm (LOC_OS01G48390-cb002) | thermal shift delta Tm (LOC_OS01G51400-cb002) | thermal shift delta Tm (LOC_OS01G52050-cb004)
1 | O=C(NOCC1CC1)c1ccc(F)c(F)c1Nc1ccc(I)cc1Cl | 1.01 °C | 11.3 °C | 1.62 °C | 0.71 °C | 1.37 °C | 1.16 °C | 1.41 °C | 1.28 °C | 0.54 °C | 2.25 °C
2 | CS(=O)(=O)c1cccc(CNc2nc(Nc3ccc4c(c3)CCC(=O)N4)ncc2C(F)(F)F)c1 | 3.58 °C | 3.6 °C | 1.39 °C | -0.34 °C | 3.83 °C | 3.04 °C | 7.76 °C | 3.42 °C | 2.2 °C | 5.18 °C
3 | Cn1cnc2c(F)c(Nc3ccc(Br)cc3Cl)c(C(=O)NOCCO)cc21 [Selumetinib (AZD6244)] | 0.81 °C | -0.16 °C | 0.43 °C | 0.45 °C | 0.22 °C | 0.07 °C | 0.25 °C | 1.04 °C | 0.36 °C | 0.08 °C
4 | CCCCCCCCCCCCCCCCOP(=O)([O-])OCC[N+](C)(C)C [Miltefosine] | -6.86 °C | -17.5 °C | -2.68 °C | -7.38 °C | -3.1 °C | -5.94 °C | -5.77 °C | -3.18 °C | -3.78 °C | -6.22 °C
5 | N#Cc1c(NC(=O)c2cccc3ccccc23)sc2c1CCCC2 [JNK Inhibitor IX] | 0.03 °C | 1.54 °C | 0.06 °C | 0.52 °C | -0.15 °C | 0.78 °C | -0.09 °C | -0.06 °C | 0.19 °C | -0.13 °C
6 | CNCc1ccc(-c2cc(-c3nc(-c4ccc(S(=O)(=O)C(C)C)cc4)cnc3N)on2)cc1 | 1.4 °C | 1.1 °C | 3 °C | 0.25 °C | 4.67 °C | 1.88 °C | 1.85 °C | 0.69 °C | 0.46 °C | 1.41 °C
7 | CC(C)[C@H](CO)Nc1nc(Nc2cccc(Cl)c2)c2ncn(C(C)C)c2n1 [Purvalanol A] | 1.58 °C | 3.04 °C | 0.07 °C | -0.49 °C | 1.34 °C | 2.18 °C | -0.08 °C | 2.56 °C | 0.45 °C | 5 °C
8 | CCN(CC)CCNC(=O)c1c(C)[nH]c(/C=C2\C(=O)Nc3ccc(-c4csc(-c5ccccc5)n4)cc32)c1C [Amcasertib (BBI503)] | 3.77 °C | 0.02 °C | 5.39 °C | -0.01 °C | 1.64 °C | 1.66 °C | 4.12 °C | -0.28 °C | 0.02 °C | -0.1 °C
9 | COc1cc2c(Oc3ccc4[nH]c(C)cc4c3F)ncnc2cc1OCCCN1CCCC1 [Cediranib (AZD2171)] | 0.9 °C | 0.39 °C | 0.21 °C | 0.33 °C | 0.26 °C | 0.39 °C | 0.22 °C | 0.63 °C | 0.05 °C | 0.09 °C
10 | CNC(=O)c1ccc(Nc2ncc(C(F)(F)F)c(NCc3nccnc3N(C)S(C)(=O)=O)n2)cc1 | 1.64 °C | 3.47 °C | 1.96 °C | -0.3 °C | 7.22 °C | 2.6 °C | 5.05 °C | 3.16 °C | 0.96 °C | 6.78 °C
11 | C[C@H]1CNCCCN1S(=O)(=O)c1cccc2cncc(F)c12 [Ripasudil (K-115) hydrochloride dihydrate] | 0.29 °C | 1.34 °C | 0.28 °C | 1.05 °C | 0.24 °C | 0.88 °C | 0.39 °C | 0.68 °C | 0.21 °C | 0.63 °C
12 | CCCCNc1ncc(-c2ccc(CN3CCOCC3)cn2)c(NC2CCC(O)CC2)n1 (stereo not given) | 3.51 °C | 2.08 °C | 0.31 °C | -0.02 °C | 1.13 °C | 1.41 °C | 0.62 °C | 1.38 °C | 0.2 °C | 2.9 °C
13 | COC1(c2sc3c(N4CCOCC4)nc(-c4cnc(N)nc4)nc3c2C)COC1 | 1.79 °C | -0.24 °C | 1.43 °C | 0.47 °C | 0.4 °C | 0.39 °C | 0.28 °C | 0 °C | -0.11 °C | 0.03 °C
14 | COc1cc2nccc(Oc3ccc(NC(=O)C4(C(=O)Nc5ccc(F)cc5)CC4)cc3)c2cc1OC | 1.63 °C | 0.81 °C | 0.73 °C | 0.78 °C | 1.07 °C | 0.93 °C | 1.5 °C | 6.38 °C | 0.3 °C | 2.44 °C
15 | CCc1cccc(CC)c1NC(=O)N1Cc2[nH]nc(NC(=O)c3ccc(N4CCN(C)CC4)cc3)c2C1 | 0.31 °C | 0.54 °C | 0.87 °C | -0.49 °C | 0.31 °C | 0.34 °C | 2.21 °C | 0.01 °C | 0 °C | 0.17 °C
16 | C#Cc1cccc(Nc2ncnc3cc(OC)c(OCCCCCCC(=O)NO)cc23)c1 | 0.66 °C | 0.59 °C | 0.97 °C | 0.44 °C | 0.54 °C | 0.53 °C | 1.06 °C | 1.12 °C | 0.13 °C | 0.41 °C
17 | CCS(=O)(=O)N1CC(CC#N)(n2cc(-c3ncnc4[nH]ccc34)cn2)C1 | 0.57 °C | 1.52 °C | 0.33 °C | 0.37 °C | 2.29 °C | 1.23 °C | 0.17 °C | 0.14 °C | 0.39 °C | 1.36 °C
18 | O=C(c1ccc(F)c(F)c1Nc1ccc(I)cc1F)N1CC(O)([C@@H]2CCCCN2)C1 [Cobimetinib (GDC-0973, RG7420)] | 0.62 °C | 1.67 °C | 0.3 °C | 0.01 °C | 0.39 °C | 0.36 °C | -0.03 °C | 0.12 °C | 0.29 °C | 0.44 °C
19 | Cc1[nH]nc2ccc(-c3cncc(OC[C@@H](N)Cc4ccccc4)c3)cc12 | 0.54 °C | 2.26 °C | 0.37 °C | 0.21 °C | 4.96 °C | 3.58 °C | -0.73 °C | 1.02 °C | 0.06 °C | 2.3 °C
20 | C[C@@H]1CCN(C(=O)CC#N)C[C@@H]1N(C)c1ncnc2[nH]ccc12 | 0.9 °C and -0.07 °C | 0.59 °C and 1.29 °C | 1.82 °C and 1.15 °C | -0.91 °C and -0.21 °C | 0.33 °C and 0.19 °C | 0.43 °C and 0.81 °C | 1.17 °C and 1.71 °C | 1.08 °C and 0.82 °C | 0.59 °C and 0.38 °C | 0.05 °C and 0.04 °C
